# Test results: PubChem BioAssay AID2314 (National Center for Advancing Translational Sciences (NCATS), 2010)
# About 37,000 (12%) of roughly 300,000 compounds were called active. Cut-off read from the data, not from the text of the source: active = max response mostly above about 13% (no sharp cut-off); inactive = mostly below about 14%. The sample as a whole holds a higher share of actives than the screen did.
# Experiment: Cycloheximide Counterscreen for Small Molecule Inhibitors of Shiga Toxin; note: read at 38.3 µM for the half of the compounds with a filed dose; 0% is about no effect
# Details: cell reporter, cycloheximide protein synthesis inhibition counterscreen; hits give high values
row,Compound,max response
1,COc1cc2c(cc1OC)C(c1cccc([N+](=O)[O-])c1)=NCC2,-3.32% (inactive)
2,Cc1nc2ccc(S(=O)(=O)NC(C(=O)N3CCCCCC3)C(C)C)cc2s1 (configuration not stated),-2.97% (inactive)
3,CCc1ccc(OCC(O)CN2CCN(CCO)CC2)cc1 (configuration not stated),-1.22% (inactive)
4,CN(Cc1ccccc1)C(=O)c1ccc(NC2=NC3CS(=O)(=O)CC3S2)cc1 (configuration not stated),0.883% (inactive)
5,COc1cccc(C(=O)CC(=O)C(=O)Nc2ccc([N+](=O)[O-])cc2C)c1,-0.608% (inactive)
6,O=C(Nc1cccc(Cl)c1Cl)c1ccccc1NC(=O)C1CC=CCC1C(=O)O (configuration not stated),26.8% (active)
7,CCC(C)c1ccc(NC(=S)N2CCCC2)cc1 (configuration not stated),35.2% (active)
8,O=C(O)c1[nH]c2ccccc2c1C(c1cccc(O)c1)c1c(C(=O)O)[nH]c2ccccc12,-0.808% (inactive)
9,O=C(NC1CCCCCC1)c1cccnc1Sc1ccc(Cl)cc1,-2.31% (inactive)
10,O=[N+]([O-])c1ccc(NC(=S)N2CCN(c3ccccn3)CC2)cc1,-3.35% (inactive)
11,COc1ccc(-c2noc(C(C)NS(=O)(=O)c3ccc(NC(C)=O)cc3)n2)cc1 (configuration not stated),-8.48% (inactive)
12,O=C(COC(=O)c1ccccc1)Nc1ccccc1Sc1ccccc1,9.64% (inactive)
13,CCOC(=O)c1cc2sccc2n1Cc1ccc(C#N)cc1,-2.12% (inactive)
14,Cc1ccc(-n2nc3cc(C)c(NC(=O)c4cccnc4)cc3n2)cc1,15.8% (active)
15,CC(=O)c1cc(-c2ccccc2)n(CCC(=O)NC2CCCCCC2)c1C,-2.48% (inactive)
16,CN1/C(=C\C(=O)c2cccnc2Cl)C(C)(C)c2ccccc21,17.7% (active)
17,CCOC(=O)N1CCN(Cc2nnc(-c3ccccc3Cl)o2)CC1,-1.64% (inactive)
18,O=C(NCc1ccccc1)C1CCN(C(=O)Cc2ccccc2)CC1,-1.63% (inactive)
19,Nc1nc(SCC(=O)Nc2cc(C(F)(F)F)ccc2Cl)[nH]c(=O)c1NC(=O)c1ccco1,-2.16% (inactive)
20,CO/N=C(\N)c1ccc([N+](=O)[O-])cc1,0.264% (inactive)
21,Cc1cc(/C=N/n2cnnc2)c(C)n1-c1cccc(C(=O)O)c1,4.01% (inactive)
22,CCCCC(=O)Nc1ccccc1N1CCN(c2ccc(F)cc2)CC1,5.13% (inactive)

row,Compound,max response
1,CC1CN(c2nc(-c3ccccc3)nnc2-c2ccccc2)CC(C)O1 (configuration not stated),-4.84% (inactive)
2,Clc1ccc(-c2nnc(SCc3nc4ccccc4s3)o2)cc1,31.5% (active)
3,Cc1ccccc1N1CCN(C2CCCN(C(=O)c3ocnc3C)C2)CC1 (configuration not stated),1.48% (inactive)
4,CCOC(=O)C1(Cc2ccccc2C)CCCN(C(=O)c2ccc(COC)o2)C1 (configuration not stated),35.6% (active)
5,CN(C)CCN(C(=O)C1=COCCO1)c1nc2ccc(Cl)cc2s1,36.4% (active)
6,COc1cc(C(=O)NC2CCN(Cc3ccccc3)CC2)cc(Cl)c1OC(C)C,-3.58% (inactive)
7,COc1cccc(C(=O)c2sc3nc(-c4ccccc4)cc(C(F)(F)F)c3c2N)c1,10.5% (inactive)
8,CN1CCN(S(=O)(=O)c2cccc(C(=O)N3CCc4ccccc43)c2)CC1,-1.65% (inactive)
9,Cc1ccc(-n2ncc3c2CC(C)(C)CC3NC(=O)CCc2cnn(C)c2)cc1 (configuration not stated),-4.22% (inactive)
10,COc1cccc(/C=C2\Sc3ccc(C(=O)NCC4CCCO4)cc3N(C)C2=O)c1 (configuration not stated),6.25% (inactive)
11,COc1cccc(CNCc2ccc3c(c2)OCO3)c1,7.15% (inactive)
12,CC(=O)C1=C(C)NC(=O)NC1c1ccc2c(c1)OCO2 (configuration not stated),0.903% (inactive)
13,Cc1[nH]n(-c2ccc(Cl)cc2)c(=O)c1/C=N/n1c(C)nc2ccccc2c1=O,-2.58% (inactive)
14,COC(=O)c1c(NC(=O)COc2ccc(Cl)cc2Cl)sc2c1CC(C)(C)NC2(C)C,0.749% (inactive)
15,CC(=O)c1ccc(N2CCN(C(=O)C3CCN(S(=O)(=O)c4ccc5c(c4)CC(C)N5C(=O)C4CC4)CC3)CC2)cc1 (configuration not stated),-0.93% (inactive)
16,CC1=NN(/C(=N\c2nnc(C)s2)Nc2ccccc2)[C@H](c2ccc(C)cc2)S1,-0.911% (inactive)
17,Fc1ccc(/C=N/n2c(COc3ccccc3)n[nH]c2=S)cc1,-4.69% (inactive)
18,N#CCOc1ccc(C2=NO[C@@H]3[C@@H]4C[C@@H]([C@H]5C(=O)N(c6ccc7c(c6)OCO7)C(=O)[C@@H]45)[C@H]23)cc1,-3.49% (inactive)
19,CC(Oc1ccc(-c2ccccc2)c(F)c1)c1ccn(S(=O)(=O)c2cccc3ccccc23)n1 (configuration not stated),-1.64% (inactive)
20,CN1C(CC(=O)Nc2ccc(Br)cc2)c2ccccc2CC1(C)C (configuration not stated),7.55% (inactive)
21,CN(C)C(=O)Oc1ccc2c(c1)O/C(=C\c1ccccc1)C2=O,44.1% (active)
22,O=C(COC(=O)/C=C/c1ccc(S(=O)(=O)N2CCCCCC2)cc1)NCc1ccccc1Cl,0.471% (inactive)

row,Compound,max response
1,O=C(C[n+]1ccc2c(c1)nnn2-c1ccccc1)c1ccc(Cl)cc1,6.33% (inactive)
2,CC(C)CC(=O)Nc1ccc(Cc2ccncc2)cc1,-2.52% (inactive)
3,COc1ccccc1NC(=O)C(C)OC(=O)CC1CCCC1 (configuration not stated),0.793% (inactive)
4,Cc1onc(-c2ccc(Cl)cc2)c1-c1ccnn1S(=O)(=O)c1ccc(Cl)cc1,9.73% (inactive)
5,Cc1cc2ccccn2c1C(=O)c1cccc(S(=O)(=O)N2CCOCC2)c1,-0.598% (inactive)
6,CCn1c(Cc2ccc(OC)cc2)nnc1SCC(=O)Nc1ccc(N2CCOCC2)cc1,-3.63% (inactive)
7,O=C(C1CCCO1)N(c1ccc(F)cc1)C1C=CS(=O)(=O)C1 (configuration not stated),-9.85% (inactive)
8,O=C(NCCN1CCOCC1)c1ccc2c(c1)N(Cc1ccc(Cl)cc1)CCS2,-1.99% (inactive)
9,Cc1ccc(S(=O)(=O)N(CC(=O)Nc2cccnc2)c2ccc(Br)cc2)cc1,18.2% (inactive)
10,O=C(NCCN1CCOCC1)/C(=C/c1ccc(F)cc1)NC(=O)c1ccccc1,-4.36% (inactive)
11,COC(=O)C1(C)NC(c2ccccc2OC)C2C(=O)N(c3ccccc3)C(=O)C21 (configuration not stated),-3.69% (inactive)
12,CCCOc1ccc(C2=CSC3=NCCN23)cc1Cl,1.92% (inactive)
13,NNC(=O)COc1ccc(C2SCCS2)cc1,5.31% (inactive)
14,O=C(c1cccs1)C1C(c2ccc(Br)cc2)NC(=S)NC1(O)C(F)(F)F (configuration not stated),29.2% (active)
15,O=C(Nc1cccc(F)c1)[C@@H]1CCCN1,-0.0627% (inactive)
16,O=C(NC1CCCC1)C(c1ccco1)N(C(=O)c1ccco1)c1ccc(F)cc1 (configuration not stated),-3.92% (inactive)
17,COc1ccc(C)cc1N(CC(=O)N1CCCC1)S(=O)(=O)c1ccccc1,9.95% (inactive)
18,CC(C)N(Cc1nc(-c2ccc3c(c2)OCO3)no1)CC1CCC(=O)N1 (configuration not stated),1.08% (inactive)
19,COc1ccc(CN(C(=O)CSc2nnc(-c3ccc(OC)c(OC)c3)o2)c2ccc(F)cc2)cc1,-0.972% (inactive)
20,NS(=O)(=O)c1ccc(NC(=O)COC(=O)c2c3c(nc4ccccc24)/C(=C\c2ccc4c(c2)OCO4)CCC3)cc1,42.8% (active)
21,COc1ccc(C2/C(=C(/O)c3ccccc3)C(=O)C(=O)N2C)c(OC)c1 (configuration not stated),5.88% (inactive)
22,Cc1cccc(N2CCN(C(=O)/C=C/c3ccco3)CC2)c1C,15.1% (active)

row,Compound,max response
1,CC(=O)NC(=S)Nc1ccc(NC(=S)NC(=O)c2ccc([N+](=O)[O-])cc2)cc1,10.5% (inactive)
2,Cc1c2cnn(CC(=O)NCCCN3CC(C)CC(C)C3)c(=O)c2c(C)n1Cc1ccc(Cl)cc1 (configuration not stated),-5.34% (inactive)
3,C/C(N)=C(/C#N)C(=O)COC(=O)c1cc(-c2ccccc2)nc2ccc(Br)cc12,-2.32% (inactive)
4,C/C(=N\NC(=O)c1cccnc1)c1ccc(-n2ccnc2)cc1,-1.63% (inactive)
5,NC(=O)C1CCCN(CC(=O)N2CCN(c3ccccc3)CC2)C1 (configuration not stated),-4.9% (inactive)
6,Cc1ccc(O)c(NC(=S)NC(=O)COc2ccc(Br)cc2)c1,-1.57% (inactive)
7,CCOc1ccc(NC(=O)Nc2cc(C)on2)cc1,43.6% (active)
8,Cn1nccc1C(=O)NC1CCCc2c1cnn2-c1ccc(F)cc1F (configuration not stated),-0.526% (inactive)
9,C/C(=N\N)c1c(-c2ccccc2)c2cc(Br)ccc2[nH]c1=O,1% (inactive)
10,CN(C)C(=O)c1nc2ccc(Cl)cn2c1CNCc1cccc(OC(F)(F)F)c1,0.689% (inactive)
11,COc1cc(/C=C2/C(=O)NN(c3cccc(Cl)c3)C2=O)cc(Br)c1O,0.32% (inactive)
12,CCOc1ccc(N(C)Cc2cc(=O)oc3ccc(OC)cc23)cc1,-1.56% (inactive)
13,O=C(N/N=C/c1cc(Cl)cc([N+](=O)[O-])c1O)C(O)(c1ccccc1)c1ccccc1,-1.36% (inactive)
14,Cc1ccc(NC(=O)c2ccn(C(=O)Nc3ccccc3)n2)c(C)c1,43.3% (active)
15,CCS(=O)(=O)c1cc([N+](=O)[O-])c(Sc2ccccc2N)s1,52.5% (active)
16,Nc1nc(-c2sc3nc4c(cc3c2N)CCCC4)nc(N2CCOCC2)n1,17.7% (active)
17,O=C(NCc1ccco1)C1CCCN1S(=O)(=O)c1ccccc1C(F)(F)F (configuration not stated),-2.95% (inactive)
18,CCc1cccc2c(=O)c(C(=O)NCCCOC)c[nH]c12,-0.768% (inactive)
19,O=C(Cn1c(NCCO)nc2ccccc21)c1ccc(Cl)cc1Cl,-1.01% (inactive)
20,COc1ccc(COC(=O)c2n[nH]c3ccccc23)cc1F,67% (active)
21,Cc1ccc(N=Nc2c(C)[nH]n(-c3ccccc3)c2=O)cc1,7.15% (inactive)
